Test results: the supplement of paper PMC9135407
Values joined by “and” are separate entries in the source; they are usually repeats but may differ in a detail not shown here. Identical values can stand only once. Counter-ions that a name gives are not always drawn. The whole screen tested about 5,800 compounds, of which about 620 (11%) showed activity. This excerpt belongs to a sample that is enriched for actives. Unmarked numbers belong to inactive results.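 How the source made its calls: active = score above a cut-off or among the top three wells of a plate; in these data no inactive exceeds 0.85.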

System: primary human hepatic stellate cells (donor 1)
Assay: scaled lipid accumulation score (0 = DMSO-like, 1 = nortriptyline-like); higher = stronger HSC inactivation (lipid re-accumulation), active = hit call of the paper
Conditions: 48 h
[1] = library stock concentration: 10 mM
[2] = library stock concentration: 1 mM
[3] = library stock concentration: 3.33 mM

Structure (SMILES): COc1c(OC)c2occc2c2oc(=O)ccc12 [Pimpinellin]
- scaled lipid accumulation score [1]: ≤ 0

Structure (SMILES): O=C(O)CCC/C=C/C[C@@H]1[C@@H](/C=C/[C@@H](O)COc2cccc(C(F)(F)F)c2)[C@H](O)C[C@@H]1O [5-trans Fluprostenol]
- scaled lipid accumulation score [2]: 0.008

Structure (SMILES): CC(C)COCC(CN(Cc1ccccc1)c1ccccc1)N1CCCC1 (stereo unspecified) [Bepridil hydrochloride]
- scaled lipid accumulation score: 0.677
- scaled lipid accumulation score (library stock concentration: 5 mM): 0.569
- scaled lipid accumulation score [1]: 0.175 and 0.195

Structure (SMILES): c1ccc(CN(CC2=NCCN2)c2ccccc2)cc1 [Antazoline hydrochloride]
- scaled lipid accumulation score: 0.544
- scaled lipid accumulation score [1]: 0.11

Structure (SMILES): c1ccc(CN(CC2=NCCN2)c2ccccc2)cc1 [Antazoline phosphate]
- scaled lipid accumulation score [1]: 0.143

Structure (SMILES): c1ccc(CN(CC2=NCCN2)c2ccccc2)cc1 [Antazoline HCl]
- scaled lipid accumulation score [3]: ≤ 0
- scaled lipid accumulation score [1]: 0.363

Structure (SMILES): CC(C)COCC(CN(Cc1ccccc1)c1ccccc1)N1CCCC1.Cl (stereo unspecified)
- scaled lipid accumulation score (library stock concentration: 12.4 mM): 0.96 (active)

Structure (SMILES): Nc1cc2c(ncn2CCOCP(=O)(O)O)c(=O)[nH]1 [PMEG hydrate]
- scaled lipid accumulation score [1]: ≤ -0.055

Structure (SMILES): C=CCNC1=C2C[C@@H](C)C[C@H](OC)[C@H](O)[C@@H](C)C=C(C)[C@H](OC(N)=O)[C@@H](OC)C=CC=C(C)C(=O)NC(=CC1=O)C2=O [17-AAG (Tanespimycin)]
- scaled lipid accumulation score [1]: 0.873 (active)

Structure (SMILES): C=CCNC1=C2C[C@@H](C)C[C@H](OC)[C@H](O)[C@@H](C)/C=C(\C)[C@H](OC(N)=O)[C@@H](OC)/C=C\C=C(/C)C(=O)NC(=CC1=O)C2=O [17-AAG (Tanespimycin)]
- scaled lipid accumulation score [3]: 0.613

Structure (SMILES): CO[C@H]1/C=C\C=C(/C)C(=O)NC2=CC(=O)C(NCCN(C)C)=C(C[C@@H](C)C[C@H](OC)[C@H](O)[C@@H](C)/C=C(\C)[C@@H]1OC(N)=O)C2=O [17-DMAG (Alvespimycin) HCl]
- scaled lipid accumulation score [3]: 0.404

Structure (SMILES): CO[C@H]1C=CC=C(C)C(=O)NC2=CC(=O)C(NCCN(C)C)=C(C[C@@H](C)C[C@H](OC)[C@H](O)[C@@H](C)C=C(C)[C@@H]1OC(N)=O)C2=O.Cl [17-DMAG (Alvespimycin) HCl]
- scaled lipid accumulation score [1]: 1.24 (active)

Structure (SMILES): COC1=C2C[C@@H](C)C[C@H](OC)[C@H](O)[C@@H](C)/C=C(\C)[C@H](OC(N)=O)[C@@H](OC)/C=C\C=C(/C)C(=O)NC(=CC1=O)C2=O [Geldanamycin]
- scaled lipid accumulation score [3]: 0.54
- scaled lipid accumulation score (library stock concentration: 8.9 mM): 0.573
- scaled lipid accumulation score [1]: 0.493

Structure (SMILES): CCCCC[C@H](O)/C=C/[C@@H]1[C@@H](C/C=C/CCCC(=O)O)[C@H](O)C[C@H]1O [5-trans Prostaglandin F2.beta.]
- scaled lipid accumulation score [2]: ≤ 0

Structure (SMILES): O=C1OC(O)C(c2cc3ccccc3s2)=C1Br (stereo unspecified)
- scaled lipid accumulation score [2]: 0.04

Structure (SMILES): O=C1O/C(=C/Br)CC[C@H]1c1cccc2ccccc12 [(S)-Bromoenol lactone]
- scaled lipid accumulation score [2]: 0.103

Structure (SMILES): COc1cc(C(=O)OCCCN2CCCN(CCCOC(=O)c3cc(OC)c(OC)c(OC)c3)CC2)cc(OC)c1OC [Dilazep dihydrochloride]
- scaled lipid accumulation score: 0.164

Structure (SMILES): COc1cc(C(=O)N2CCOCC2)cc(OC)c1OC [Trimetozine]
- scaled lipid accumulation score (library stock concentration: 7.1 mM): ≤ 0

Structure (SMILES): COc1cc(C(=O)OCCCN2CCCN(CCCOC(=O)c3cc(OC)c(OC)c(OC)c3)CC2)cc(OC)c1OC.Cl.Cl [Dilazep dihydrochloride]
- scaled lipid accumulation score [1]: 1.06 (active)

Structure (SMILES): COc1cc(OC)c(C(=O)CCCN2CCCC2)c(OC)c1 [Buflomedil hydrochloride]
- scaled lipid accumulation score: 0.025

Structure (SMILES): COc1cc(OC)c(C(=O)CCCN2CCCC2)c(OC)c1
- scaled lipid accumulation score [1]: ≤ 0

Structure (SMILES): COc1cc(N)c(Cl)cc1C(=O)OCCCN1CCCCC1
- scaled lipid accumulation score [1]: 0.126

Structure (SMILES): COc1cc(C(=O)OCCC[NH+]2CCC[NH+](CCCOC(=O)c3cc(OC)c(OC)c(OC)c3)CC2)cc(OC)c1OC.[Cl-].[Cl-] [Dilazep hydrochloride]
- scaled lipid accumulation score [1]: 0.951 (active)

Structure (SMILES): COc1cc(OC)c(C(=O)CCCN2CCCC2)c(OC)c1 [Buflomedil HCl]
- scaled lipid accumulation score [3]: ≤ 0
- scaled lipid accumulation score [1]: ≤ 0

Structure (SMILES): COc1cc(C(=O)OCCCN2CCCN(CCCOC(=O)c3cc(OC)c(OC)c(OC)c3)CC2)cc(OC)c1OC.Cl.Cl
- scaled lipid accumulation score [1]: 0.84 (active)

Structure (SMILES): COc1cc(C(=O)NCCCCCC(=O)O)cc(OC)c1OC [Capobenic acid]
- scaled lipid accumulation score (library stock concentration: 6.1 mM): ≤ 0

Structure (SMILES): COc1cc(N)c(Cl)cc1C(=O)OCCN1CCCCC1
- scaled lipid accumulation score [1]: ≤ -0.007

Structure (SMILES): CC1(C)CCCC2(C)C1CCC1(C)OC(=O)CC12 (stereo unspecified) [Sclareolide]
- scaled lipid accumulation score [3]: ≤ 0
- scaled lipid accumulation score [1]: 0.09

Structure (SMILES): NC(=O)c1ccc(N(C(N)=O)c2c(F)cccc2F)nc1-c1ccc(F)cc1F
- scaled lipid accumulation score (library stock concentration: 80 uM): ≤ -0.001
- scaled lipid accumulation score (library stock concentration: 400 uM): ≤ -0.001 and ≤ -0.005
- scaled lipid accumulation score (library stock concentration: 2 mM): ≤ -0.001 and 0.083
- scaled lipid accumulation score [3]: ≤ 0
- scaled lipid accumulation score [1]: ≤ 0 and 0.012 and ≤ -0.005
